For some of these results: Results with a measured potency or affinity are listed apart. Calls of active or inactive are those of the source. Unless noted, how the calls were made is not given here.
Assays:
[1] = antimalarial activity against Dd2 strain (AID 2302;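 active means growth inhibition above 50% at the single 2 µM test dose, taken to imply half-maximal potency below 2 µM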;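 further: 0% = DMSO untreated growth and 100% = chloroquine plus artemisinin killed control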); details: P. falciparum Dd2 in RBCs, LDH growth readout, 72 h; at 2 µM; hits give high values
[2] = human hepatoma cell viability loss – ATP luminescence, cytotoxicity control for P. falciparum antimalarial project, primary screen (AID 2303;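 active means inhibition above 50%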;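 further: 0% = DMSO wells and 100% = digitonin-killed cells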); details: HepG2 viability, 24-48 h, at 10 µM, hits give high values
[3] = target: L-lactate dehydrogenase (Plasmodium falciparum (isolate CDC / Honduras)) (UniProt Q27743); test: PfLDH activity inhibition – cell lysate, 3D7 strain, counter-screen for P. falciparum growth inhibition project (AID 2304);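 further: 0% = vehicle and 100% = reference inhibitor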; details: P. falciparum 3D7 crude extract, LDH APAD/NBT absorbance; at 2 µM; hits give high values
[4] = inhibition of 3D7 malaria parasite growth – strain 3D7 (AID 2306);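 further: 0% = DMSO wells and 100% = chloroquine plus artemisinin control wells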; details: P. falciparum 3D7 erythrocytic growth, LDH absorbance, 72 h; at 2 µM; hits give high values
[5] = target: Calcium-dependent protein kinase 1 (Plasmodium falciparum (isolate 3D7)) (UniProt P62344); test: PfCDPK1 kinase inhibitors, biochemical, TCAMS library (AID 1159585; cut-off not given, nearly all actives have IC50 up to about 0.98 µM;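 further: inhibitors leave more ATP so luminescence rises with inhibition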); details: recombinant PfCDPK1, Kinase-Glo ATP depletion luminescence
[6] = target: Plasmodium falciparum protein kinase 6 (PK6, PF3D7_1337100) (UniProt Q8IDW1); test: PfPK6 kinase inhibitors, biochemical, TCAMS library (AID 1159586); details: recombinant PfPK6, Kinase-Glo ATP depletion luminescence
[7] = target: Protein kinase 7 (PK7), Plasmodium falciparum 3D7 (PF3D7_0213400) (UniProt Q7YTF7); test: inhibition of Plasmodium PK7 catalytic activity – biochemical, TCAMS antimalarial set, Kinase-Glo luminescence (AID 1159587); details: recombinant PfPK7, Kinase-Glo ATP depletion luminescence
[8] = target: Calcium-dependent protein kinase 4 (Plasmodium falciparum (isolate 3D7)) (UniProt Q8IBS5); test: PfCDPK4 kinase inhibitors, biochemical, TCAMS library (AID 1159588; cut-off not given, nearly all actives have IC50 up to about 0.91 µM); details: recombinant PfCDPK4, Kinase-Glo ATP depletion luminescence
Calcium-dependent protein kinase 4 (Plasmodium falciparum (isolate 3D7)), sequence (Q8IBS5 whole entry, looked up): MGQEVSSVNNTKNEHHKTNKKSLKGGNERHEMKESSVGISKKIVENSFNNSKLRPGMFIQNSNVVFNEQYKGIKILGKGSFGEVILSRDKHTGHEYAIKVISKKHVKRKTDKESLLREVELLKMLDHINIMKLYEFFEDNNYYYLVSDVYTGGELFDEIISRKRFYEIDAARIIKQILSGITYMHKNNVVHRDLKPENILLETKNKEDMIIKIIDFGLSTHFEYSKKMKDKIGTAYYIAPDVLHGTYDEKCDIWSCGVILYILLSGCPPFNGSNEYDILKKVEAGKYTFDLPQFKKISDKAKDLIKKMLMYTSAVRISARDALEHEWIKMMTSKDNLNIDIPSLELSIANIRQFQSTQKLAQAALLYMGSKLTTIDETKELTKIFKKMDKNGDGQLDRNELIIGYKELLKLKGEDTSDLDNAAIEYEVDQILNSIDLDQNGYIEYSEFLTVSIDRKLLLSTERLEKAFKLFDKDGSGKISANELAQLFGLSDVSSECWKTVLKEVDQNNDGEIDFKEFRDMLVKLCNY

L-lactate dehydrogenase (Plasmodium falciparum (isolate CDC / Honduras)), sequence (Q27743 whole entry, looked up): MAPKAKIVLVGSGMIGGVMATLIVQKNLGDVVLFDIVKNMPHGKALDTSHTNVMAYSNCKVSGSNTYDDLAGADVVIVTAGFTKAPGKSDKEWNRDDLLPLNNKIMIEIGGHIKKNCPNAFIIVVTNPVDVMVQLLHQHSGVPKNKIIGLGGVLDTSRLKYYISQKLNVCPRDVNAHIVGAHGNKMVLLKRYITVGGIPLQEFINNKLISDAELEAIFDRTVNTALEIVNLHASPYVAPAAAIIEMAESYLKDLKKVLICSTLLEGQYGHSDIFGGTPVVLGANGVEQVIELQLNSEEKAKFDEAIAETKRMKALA
Plasmodium falciparum protein kinase 6 (PK6, PF3D7_1337100), sequence (Q8IDW1 1-305): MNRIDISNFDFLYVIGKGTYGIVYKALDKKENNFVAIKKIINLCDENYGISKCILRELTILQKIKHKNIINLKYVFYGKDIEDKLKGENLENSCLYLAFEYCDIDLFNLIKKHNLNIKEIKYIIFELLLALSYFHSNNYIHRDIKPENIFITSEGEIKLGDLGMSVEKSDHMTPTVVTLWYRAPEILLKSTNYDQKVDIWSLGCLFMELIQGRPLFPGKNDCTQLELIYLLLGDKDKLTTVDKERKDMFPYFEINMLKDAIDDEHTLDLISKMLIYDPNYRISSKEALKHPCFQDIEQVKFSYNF
Calcium-dependent protein kinase 1 (Plasmodium falciparum (isolate 3D7)), sequence (P62344 whole entry, looked up): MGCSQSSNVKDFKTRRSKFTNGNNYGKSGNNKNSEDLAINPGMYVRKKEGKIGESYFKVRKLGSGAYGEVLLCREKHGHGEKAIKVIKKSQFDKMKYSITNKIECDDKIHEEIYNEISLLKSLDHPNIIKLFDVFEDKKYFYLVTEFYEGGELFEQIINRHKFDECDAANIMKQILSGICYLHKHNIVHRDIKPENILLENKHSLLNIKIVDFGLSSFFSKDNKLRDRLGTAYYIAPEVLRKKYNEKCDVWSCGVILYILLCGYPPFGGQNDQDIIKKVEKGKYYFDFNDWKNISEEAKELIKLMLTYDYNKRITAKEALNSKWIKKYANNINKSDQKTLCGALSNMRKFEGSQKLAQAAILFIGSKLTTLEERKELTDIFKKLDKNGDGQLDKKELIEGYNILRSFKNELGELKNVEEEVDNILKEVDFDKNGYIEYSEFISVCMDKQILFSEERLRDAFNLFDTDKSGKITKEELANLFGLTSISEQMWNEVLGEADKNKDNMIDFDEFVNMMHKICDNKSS
Protein kinase 7 (PK7), Plasmodium falciparum 3D7 (PF3D7_0213400), sequence (Q7YTF7 1-343): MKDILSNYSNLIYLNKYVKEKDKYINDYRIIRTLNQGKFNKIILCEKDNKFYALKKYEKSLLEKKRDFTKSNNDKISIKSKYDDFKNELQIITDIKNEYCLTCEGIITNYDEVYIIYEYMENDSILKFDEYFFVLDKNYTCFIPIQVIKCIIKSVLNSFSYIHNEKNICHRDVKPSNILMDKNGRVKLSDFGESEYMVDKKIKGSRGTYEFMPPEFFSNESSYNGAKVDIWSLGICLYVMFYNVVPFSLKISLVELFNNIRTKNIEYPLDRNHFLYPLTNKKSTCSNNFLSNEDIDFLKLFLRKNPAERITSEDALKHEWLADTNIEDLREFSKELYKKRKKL

Cc1cccc(CNc2nc(C)cc(N[C@@H](Cc3ccccc3)C(=O)NCc3cccc(F)c3)n2)c1
active: growth inhibition [1] 82% | growth inhibition [4] 101%
inactive: inhibition [2] 39% | inhibition [3] -2% | outcome [5] | outcome [6] | outcome [7] | outcome [8]

O=C(Nc1cccc(C(F)(F)F)c1)N1CCOC(CCN2CCC(c3ccccc3)CC2)(c2ccc(Cl)c(Cl)c2)C1 (stereo not drawn)
inactive: inhibition [2] 15% | inhibition [3] 8% | outcome [5] | outcome [6] | outcome [7] | outcome [8]
active: growth inhibition [1] 69% | growth inhibition [4] 87%

Clc1ccccc1CCNCC1CCN(CC2CCCCC2)CC1
inactive: growth inhibition [1] 38% | inhibition [2] 45% | inhibition [3] -5% | outcome [5] | outcome [6] | outcome [7] | outcome [8]
active: growth inhibition [4] 97%

CCOc1ccc(-c2nc(NC(=O)Cc3cccc(OC)c3)sc2C)cc1
active: growth inhibition [4] 97%
inactive: growth inhibition [1] 28% | inhibition [2] 15% | inhibition [3] 3% | outcome [5] | outcome [6] | outcome [7] | outcome [8]

O=c1cc(NCCCNC(CNCCc2ccccc2)c2cc(Br)cc(Br)c2)[nH]c2ccccc12 (stereo not drawn)
active: growth inhibition [1] 53% | growth inhibition [4] 93%
inactive: inhibition [2] -2% | inhibition [3] 1% | outcome [5] | outcome [6] | outcome [7] | outcome [8]

COc1c(CNCCCCCCNCc2cc(Cl)c3ccccc3c2OC)cc(Cl)c2ccccc12
inactive: growth inhibition [1] 45% | inhibition [3] -4% | outcome [5] | outcome [6] | outcome [7] | outcome [8]
active: inhibition [2] 100% | growth inhibition [4] 96%

O=C(NCC1CCC1)c1cnc(Nc2cccc(Cl)c2)nc1N1CCC1
inactive: inhibition [2] 21% | inhibition [3] 2% | outcome [5] | outcome [6] | outcome [7] | outcome [8]
active: growth inhibition [1] 75% | growth inhibition [4] 98%

Cc1cc(C)c(O)c(-c2cc(C(=O)Nc3ccc(S(=O)(=O)N4CC(C)OC(C)C4)cc3)[nH]n2)c1 (stereo not drawn)
active: growth inhibition [4] 95%
inactive: growth inhibition [1] 16% | inhibition [2] 31% | inhibition [3] -1% | outcome [5] | outcome [6] | outcome [7] | outcome [8]

O=S1(=O)NC2(CCN(CCc3ccc(Cl)cc3)CC2)Nc2cc(F)cc(F)c21
active: growth inhibition [4] 86%
inactive: growth inhibition [1] 5% | inhibition [2] 7% | inhibition [3] -1% | outcome [5] | outcome [6] | outcome [7] | outcome [8]

Cc1cccc2[nH]c(-c3ccc(-c4cccc(C(=O)NCCc5cn(C)cn5)c4)s3)nc12
active: growth inhibition [4] 92%
inactive: growth inhibition [1] 17% | inhibition [2] 27% | inhibition [3] -7% | outcome [5] | outcome [6] | outcome [7] | outcome [8]

CCC1N=C(N)N=C(N)N1OCc1cccc2ccccc12 (stereo not drawn)
active: inhibition [2] 66% | growth inhibition [4] 93%
inactive: growth inhibition [1] 1% | inhibition [3] -4% | outcome [5] | outcome [6] | outcome [7] | outcome [8]

CCN(CC)CCN(Cc1ccc(-c2ccc(Cl)cc2)cc1)C(=O)Cn1c(CCc2cccc(F)c2F)nc(=O)c2ccccc21
active: growth inhibition [1] 75% | growth inhibition [4] 101%
inactive: inhibition [2] 45% | inhibition [3] -4% | outcome [5] | outcome [6] | outcome [7] | outcome [8]

FC(F)(F)c1ccc2nc(-c3cccc(-c4ccc(CNCCN5CCNCC5)cc4)c3)[nH]c2c1
inactive: growth inhibition [1] 0% | inhibition [2] 17% | inhibition [3] 4% | outcome [5] | outcome [6] | outcome [7] | outcome [8]
active: growth inhibition [4] 96%

CCOC(=O)c1[nH]c(-c2cc(Cl)nc(Cl)c2)nc1NC(=S)NCCCN1CCOCC1
active: growth inhibition [1] 71% | growth inhibition [4] 89%
inactive: inhibition [2] 13% | inhibition [3] 3% | outcome [5] | outcome [6] | outcome [7] | outcome [8]

Cc1c(C)n(C2CCCCC2)c2ncnc(OC3CCN(CC(=O)NC4CC4)CC3)c12
active: growth inhibition [1] 72% | growth inhibition [4] 94%
inactive: inhibition [2] 21% | inhibition [3] -2% | outcome [5] | outcome [6] | outcome [7] | outcome [8]

CC(C)c1ccc(OCC(O)CN(C)C(C)C(O)c2ccccc2)c(Br)c1 (stereo not drawn)
active: growth inhibition [1] 97% | growth inhibition [4] 95%
inactive: inhibition [2] 36% | inhibition [3] -3% | outcome [5] | outcome [6] | outcome [7] | outcome [8]

COc1cc2ncnc(Nc3ccc(OCc4ccccc4Br)c(OC)c3)c2cc1OC
inactive: inhibition [2] 11% | inhibition [3] -1% | outcome [5] | outcome [6] | outcome [7] | outcome [8]
active: growth inhibition [1] 62% | growth inhibition [4] 100%

COc1cc2nc(C)nc(Nc3ccc(Oc4ccccc4)cc3)c2cc1OC
inactive: inhibition [2] -8% | inhibition [3] 6% | outcome [5] | outcome [6] | outcome [7] | outcome [8]
active: growth inhibition [1] 72% | growth inhibition [4] 101%

O=C(Nc1cccc(C(F)(F)F)c1)c1ccc(S(=O)(=O)NCC2CCCN2CC2CCCCC2)cc1 (stereo not drawn)
inactive: growth inhibition [1] 3% | inhibition [2] 14% | inhibition [3] -5% | outcome [5] | outcome [6] | outcome [7] | outcome [8]
active: growth inhibition [4] 98%

Cc1cc(NN=Cc2ccccc2Cl)c2cccc(C)c2n1
inactive: inhibition [2] 10% | inhibition [3] 2% | outcome [5] | outcome [6] | outcome [7] | outcome [8]
active: growth inhibition [1] 98% | growth inhibition [4] 97%

Cc1ccc2[nH]c3c(NCCN(C)C)ncnc3c2c1
active: growth inhibition [4] 99%
inactive: growth inhibition [1] 5% | inhibition [2] 9% | inhibition [3] 0% | outcome [5] | outcome [6] | outcome [7] | outcome [8]

N#Cc1ccc(-c2ccc(C(=O)NCCCCN3CCC(c4nc5ccccc5[nH]4)CC3)cc2)cc1
inactive: growth inhibition [1] 13% | inhibition [2] 43% | inhibition [3] 4% | outcome [5] | outcome [6] | outcome [7] | outcome [8]
active: growth inhibition [4] 92%

Cc1cccc2[nH]c(-c3ccc(-c4ccc(CN5CCN(c6ccc(C#N)cn6)CC5)cc4)s3)nc12
inactive: growth inhibition [1] 44% | inhibition [2] 10% | inhibition [3] 2% | outcome [5] | outcome [6] | outcome [7] | outcome [8]
active: growth inhibition [4] 98%

CC(=O)N(Cc1nc(-c2cc(Cl)c(Cl)s2)cs1)c1c(C)cccc1C
active: growth inhibition [1] 95% | growth inhibition [4] 98%
inactive: inhibition [2] 5% | inhibition [3] 3% | outcome [5] | outcome [6] | outcome [7] | outcome [8]

CC(C)(C)c1ccc(OCCCON2C(N)=NC(N)=NC2(C)C)c(C(C)(C)C)c1
inactive: inhibition [3] 2% | outcome [5] | outcome [6] | outcome [7] | outcome [8]
active: growth inhibition [1] 97% | inhibition [2] 64% | growth inhibition [4] 93%

CCCC(C)N(Cc1ccc(C(C)(C)C)cc1)C(=O)c1ccc(OC)cc1 (stereo not drawn)
active: growth inhibition [1] 98% | growth inhibition [4] 100%
inactive: inhibition [2] 7% | inhibition [3] -2% | outcome [5] | outcome [6] | outcome [7] | outcome [8]

OC(CN(Cc1ccccc1)Cc1ccccc1)Cn1c2ccc(Cl)cc2c2cc(Cl)ccc21 (stereo not drawn)
inactive: inhibition [2] 5% | inhibition [3] 6% | outcome [5] | outcome [6] | outcome [7] | outcome [8]
active: growth inhibition [1] 95% | growth inhibition [4] 89%

Cc1cccc2[nH]c(-c3ccc(-c4cccc(NC(=O)C(C)CN5CCN(C)CC5)c4)cc3)nc12 (stereo not drawn)
inactive: inhibition [2] 5% | inhibition [3] 3% | outcome [5] | outcome [6] | outcome [7] | outcome [8]
active: growth inhibition [1] 51% | growth inhibition [4] 98%

COc1ccc2nccc([C@@H](O)CN3CC[C@H](NCc4cnc5c(c4)NC(=O)CS5)[C@H](F)C3)c2c1
active: growth inhibition [1] 90% | growth inhibition [4] 90%
inactive: inhibition [2] -4% | inhibition [3] -2% | outcome [5] | outcome [6] | outcome [7] | outcome [8]

COc1cc2nc(NCCCO)nc(Nc3ccc(Oc4ccccc4)cc3)c2cc1OC
active: growth inhibition [1] 101% | growth inhibition [4] 101%
inactive: inhibition [2] 24% | inhibition [3] 0% | outcome [5] | outcome [6] | outcome [7] | outcome [8]

COc1ccc2nccc([C@@H](O)CN3CCC(NCc4cn5cc(F)ccc5n4)CC3)c2c1
active: growth inhibition [4] 96%
inactive: growth inhibition [1] 5% | inhibition [2] 19% | inhibition [3] -5% | outcome [5] | outcome [6] | outcome [7] | outcome [8]

Cc1cc(-c2ccc(CNCc3ccc(F)cc3)cc2)ccc1S(=O)(=O)NCCN1CCCC1
inactive: growth inhibition [1] 41% | inhibition [3] -1% | outcome [5] | outcome [6] | outcome [7] | outcome [8]
active: inhibition [2] 95% | growth inhibition [4] 100%

Cc1ccc(C)c2c1[nH]c1ccc(C3=NCCN3)cc12
active: growth inhibition [4] 100%
inactive: growth inhibition [1] -6% | inhibition [2] 29% | inhibition [3] -3% | outcome [5] | outcome [6] | outcome [7] | outcome [8]

CCc1ccccc1N1CCN(CCCCNC(=O)c2ccc(NC(=O)c3ccc(Cl)cc3)cc2)CC1
inactive: growth inhibition [1] 4% | inhibition [2] 21% | inhibition [3] -4% | outcome [5] | outcome [6] | outcome [7] | outcome [8]
active: growth inhibition [4] 96%

O=C(Nc1cccc(C(F)(F)F)c1)Nc1cc(F)c(F)cc1Cl
inactive: inhibition [2] -1% | inhibition [3] 5% | outcome [5] | outcome [6] | outcome [7] | outcome [8]
active: growth inhibition [1] 98% | growth inhibition [4] 83%

Cc1c(-c2cccc(Br)c2)[nH]c2nc(N)nc(N)c12
inactive: inhibition [2] 8% | inhibition [3] -4% | outcome [5] | outcome [6] | outcome [7] | outcome [8]
active: growth inhibition [1] 61% | growth inhibition [4] 100%

COc1ccc(Nc2ccnc3cc(-c4ccccn4)ccc23)cc1OC
active: growth inhibition [4] 91%
inactive: growth inhibition [1] 26% | inhibition [2] 14% | inhibition [3] 1% | outcome [5] | outcome [6] | outcome [7] | outcome [8]

O=C(Cn1cc(C(F)(F)F)cc(Cl)c1=O)N1CCN(S(=O)(=O)c2ccc(Cl)cc2)CC1
active: growth inhibition [1] 69% | growth inhibition [4] 99%
inactive: inhibition [2] 14% | inhibition [3] 0% | outcome [5] | outcome [6] | outcome [7] | outcome [8]

CC[C@H](C)CNC(=O)c1cncc(-c2ccc(CNCC3CNCCCO3)cc2)c1 (stereo partly drawn)
inactive: growth inhibition [1] -2% | inhibition [2] -5% | inhibition [3] -1% | outcome [5] | outcome [6] | outcome [7] | outcome [8]
active: growth inhibition [4] 100%

Cc1ccc(-c2nnc(Nc3ccc(C(=O)N4CCCCC4)cc3)c3ccccc23)cc1S(=O)(=O)NCC1CCCO1 (stereo not drawn)
inactive: inhibition [2] -5% | inhibition [3] -4% | outcome [5] | outcome [6] | outcome [7] | outcome [8]
active: growth inhibition [1] 99% | growth inhibition [4] 99%

CC(=O)Nc1cccc(C(=O)Nc2cccc(-c3ccc(-c4nc5ccc(F)cc5[nH]4)s3)c2)c1
inactive: growth inhibition [1] 30% | inhibition [3] -1% | outcome [5] | outcome [6] | outcome [7] | outcome [8]
active: inhibition [2] 88% | growth inhibition [4] 94%

From PubChem BioAssay
